# Test results as given in PubChem BioAssay (NCATS).
# Several values for one entry are separate records, joined by “and”; a condition that tells them apart may be missing. Equal entries are not always repeated. Inconclusive results are not listed. A number with no mark means an inactive call. Activity calls are given as the source filed them. Calls come from the whole dose curve; as a rule, active = well fitted curve in the direction sought with a large enough effect; inconclusive = small, poorly fitted or top-dose-only effect, or another doubt; inactive = no such curve, though single readings can be large; an effect the other way counts as inactive or inconclusive.
# What was measured:
# [1] = Viability qHTS for spleen associated tyrosine kinase inhibitor (SYKi) drug resistant MV4-11 cells (AID 1963824); settings: SYKi-resistant MV4-11 viability, CellTiter-Glo, 72 h; series mostly up to 45 µM; note: nearly all actives have a fitted effect of over 35% in size
# Method in brief: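 CellTiter-Glo luminescence, read 10 min after reagent addition, reports viability after a 72 hr compound exposure. Cells are an MV4-11 line made resistant to SYK inhibition, seeded at 500 per well onto compound-containing plates.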
# [2] = Cellular viability qHTS for adrenocortical cancer (ACC) cell line SW-13 (AID 1963989); settings: SW-13 ACC cells viability, CellTiter-Glo, 48 h; activity (max response): hits give low values; note: nearly all actives have a fitted effect of over 65% in size;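 for activity (max response): cells grown in serum-free medium with ITS supplement; % is set by controls: 0 for no effect and ±100 for the full control effect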
# Method in brief: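 Viability was read as CellTiter-Glo luminescence after 48 h compound treatment (up to 46 uM final) of SW-13 cells grown serum-free; titration curves were fit with a four-parameter logistic model to give IC50 and efficacy.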
# [3] = Cellular viability qHTS for adrenocortical cancer (ACC) cell line NCI-H295R (AID 1963990); settings: CellTiter-Glo ATP luminescence, 48 h; series mostly up to 46.1 µM; note: nearly all actives have a fitted effect of over 60% in size
# Method in brief: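 CellTiter-Glo ATP luminescence, read 48 h after compound addition, measured viability of NCI-H295R adrenocortical cells grown serum-free with ITS. Final concentrations spanned up to 46 uM. Data normalized to DMSO and doxorubicin, fitted for IC50 and maximal response.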
# Potency is the fitted concentration of half-maximal effect.
Structure (SMILES),Potency [1],activity (max response) [2],Potency [3],Potency [2]
Nc1ncnc2nc[nH]c12,inactive,2.49%,inactive,–
CNCCCOc1cc(F)c(-c2c(Cl)nc3ncnn3c2N[C@@H](C)C(F)(F)F)c(F)c1,0.0372 µM (active),–,0.112 µM (active),0.0501 µM (active)
Cc1cc2nc3ccc(=[N+](C)C)cc-3sc2cc1N,1.68 µM (active),–,5.8 µM (active),4.61 µM (active)
CCCCC(CC)COC(=O)c1ccccc1C(=O)O (stereo not drawn),19.7 µM (active),6.28%,inactive,–
O=C1c2ccccc2CCc2ccccc21,inactive,4.16%,inactive,–
CCOCc1nc2c(N)nc3ccccc3c2n1CC(C)(C)O,18.6 µM (active),-23.1%,inactive,–
Cc1cc(C)c2c(c1)[C@@H](N(Cc1cc(C(F)(F)F)cc(C(F)(F)F)c1)c1nnn(C)n1)CCCN2CC1CCC(C(=O)O)CC1 (stereo partly drawn),18.6 µM (active),-23.9%,inactive,–
C=CC(=O)Nc1cccc(Oc2nc(Nc3ccc(N4CCN(C)CC4)c(F)c3)nc3[nH]ccc23)c1,0.525 µM (active),–,8.91 µM (active),2.82 µM (active)
C#C[C@]1(O)CC[C@H]2[C@@H]3CCC4=CC(=O)CC[C@@H]4[C@H]3CC[C@@]21CC,9.34 µM (active),-2.48% and -7.29%,inactive,–
CCCC(=O)O[C@]1(C(=O)CC)CC[C@H]2[C@@H]3CCC4=CC(=O)CC[C@]4(C)[C@H]3[C@@H](O)C[C@@]21C,inactive,0.342%,inactive,–
COc1cc2c(cc1OC)CN(C(=O)[C@H](C)N[C@@H](CCc1ccccc1)C(=O)O)[C@H](C(=O)O)C2,inactive,4.46%,inactive,–
CC(CSC(=O)c1ccccc1)C(=O)N1C[C@@H](Sc2ccccc2)C[C@H]1C(=O)O (stereo partly drawn),inactive,-2.01%,inactive,–
C[C@]12CCC(=O)C=C1C=C[C@@H]1[C@@H]2CC[C@@]2(C)[C@H]1CC[C@@]21CCC(=O)O1,inactive,8.87%,inactive,–
CC1(C)C(N(O)C(=O)Nc2ccc(Cl)cc2)N(c2ccc(Cl)cc2)C(=O)N1CC(=O)N/N=C/C=C/c1ccc([N+](=O)[O-])o1 (stereo not drawn),2.63 µM (active),–,20 µM (active),25.1 µM (active)
CC(C)n1c(=O)cc(N[C@@H](C)c2ccccc2)[nH]c1=O,11.8 µM (active),6.06%,inactive,–
C=C1C(=O)O[C@H]2C[C@H](C)C(/C=C/C(C)=O)=CC[C@H]12,0.934 µM (active),–,7.94 µM (active),15.8 µM (active)
CC1(C)O[C@@H]2C[C@H]3[C@@H]4C[C@H](F)C5=CC(=O)C=C[C@]5(C)[C@H]4[C@@H](O)C[C@]3(C)[C@]2(C(=O)CO)O1,18.6 µM (active),-3.16% and 0.473%,inactive,–
CC(C)(C)NC(=O)c1cncn1C1CCN(c2ccc(-c3nnc(C(F)(F)F)o3)cn2)CC1,2.95 µM (active),-14%,2.82 µM (active),–
CCOC(=O)NNc1ccc(N(CC)CC(C)O)nn1 (stereo not drawn),inactive,-8.2%,inactive,–
CC(/C=C1\SC(=S)N(CC(=O)O)C1=O)=C\c1ccccc1,inactive,4.22%,inactive,–
CC[C@@]1(O)C(=O)OCc2c1cc1n(c2=O)Cc2c-1nc1cc(F)c(C)c3c1c2[C@@H](N)CC3,0.0042 µM (active),–,5.01 µM (active),0.794 µM (active)
CNC[C@H](O)[C@@H](O)[C@H](O)[C@H](O)CO,inactive,1.47%,inactive,–
O=C(Nc1nccs1)C(c1cc(F)ccc1O)N1Cc2ccccc2C1=O (stereo not drawn),16.6 µM (active),-2.19%,inactive,–
C#C[C@]1(O)CC[C@H]2[C@@H]3CCc4cc(OC5CCCC5)ccc4[C@H]3CC[C@@]21C,11.9 µM (active),-6.39%,14.6 µM (active),–
CN[C@@H](C)C(=O)N[C@H](C(=O)N1CCC[C@H]1C(=O)Nc1sc(-c2ncco2)nc1-c1ccccc1)C1CCCCC1,0.59 µM (active),-5.71%,inactive,–
CC/C(=C(\c1ccccc1)c1ccc(OCCN(C)C)cc1)c1ccccc1,10.8 µM (active) and 18.8 µM (active),–,11.2 µM (active) and 16.4 µM (active),6.31 µM (active)
